Screening data from PubChem.
D1 ag – agonists of human D1 dopamine receptor; actives 1% (n = 360,000); activation, % at 2 µM; HEK293 T-REx D1 cells, calcium flux, agonist mode; P21728; in the data active = activation above about 30%; note: 0% is about no effect
Target sequence (P21728 whole entry, looked up): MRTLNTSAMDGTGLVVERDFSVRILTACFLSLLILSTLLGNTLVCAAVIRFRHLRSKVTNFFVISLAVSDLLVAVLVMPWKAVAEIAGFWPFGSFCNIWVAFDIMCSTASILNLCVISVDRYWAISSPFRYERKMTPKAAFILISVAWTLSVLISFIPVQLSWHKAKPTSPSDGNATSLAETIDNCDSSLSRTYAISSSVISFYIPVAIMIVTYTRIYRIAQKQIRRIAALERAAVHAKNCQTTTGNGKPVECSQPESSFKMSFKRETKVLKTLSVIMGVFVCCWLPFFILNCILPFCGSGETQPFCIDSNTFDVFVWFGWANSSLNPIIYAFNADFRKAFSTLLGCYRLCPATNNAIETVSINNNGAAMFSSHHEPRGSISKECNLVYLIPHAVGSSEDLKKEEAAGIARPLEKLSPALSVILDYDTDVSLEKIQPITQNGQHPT
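Agonism was scored from calcium flux recorded over 180 s (1 read/s) after pintool compound addition, following a 10-cycle baseline. Cells were inducible force-coupled HEK293 TREx D1, plated overnight at 30 C and loaded with no-wash calcium dye.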
D3 antag – D3 dopamine receptor (human) antagonism. AID 652054. P35462. D3R cells, DiscoveRx beta-arrestin luminescence, antagonist mode; stronger effect = lower value. max response, negative = inhibition, %. actives 2.5% (n = 360,000); in the data active = max response below about -50%; inconclusive = no clear call, values can overlap the other calls; note: % is set by controls: 0 for no effect and ±100 for the full control effect
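Cells plated overnight at 1500 cells/well, then exposed to library compounds with dopamine controls for 90 minutes at 37 degrees C. DiscoveRx reagent added for 30–60 minutes at room temperature; luminescence read, quantitative HTS format.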
D1 antag – blocks dopamine activation of the human D1 receptor; HEK293 TREx D1 cells, calcium flux, dopamine EC80; stronger effect = lower value; activity change, negative = inhibition, % at 10 µM; actives 3.2% (n = 360,000); AID 504652; in the data active = activity change below about -30%; note: % is set by controls: 0 for no effect and ±100 for the full control effect
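HEK293 T-REx cells expressing inducible, force-coupled D1 receptor; no-wash Ca dye, 30–90 min RT. Cmpd → 180 s read at 1 Hz → EC80 DA → 180 s read.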
D3 ag – activates the human D3 dopamine receptor; max activation, %; D3R DiscoveRx beta-arrestin cells, luminescence, 90 min; AID 652048; actives 0.58% (n = 410,000); in the data active = max activation above about 30%; note: 0% is about no effect
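Cells at 1500/well, incubated overnight, then treated with pinned compounds (dopamine as control) for 90 min at 37 degrees C. DiscoveRx reagent added for 30 - 60 minutes at room temperature; luminescence read.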
ERG-DNA inh – ERG Ets/DNA interaction inhibition; P11308; fluorescence polarization, His-ERG Ets domain / labelled DNA; Potency, µM (series often up to 76.9 µM), without a hit: at the highest dose FP activity, negative = inhibition, most hits filed as inhibitors; actives 0.028% (n = 370,000); active = well fitted inhibition curve with a large enough effect in the polarisation, with a control signal flat; inconclusive = small, poorly fitted or top-dose-only effect, or effect the other way, or a change in a side signal; inactive = no such curve, though single readings can be large or run the other way; the % refers to the polarisation;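 note: polarization taken with two DNA probes labelled with fluorescein and Texas red; potency is the fitted concentration of half-maximal effect; % of control where 0% means no effect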
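His-tagged ERG Ets domain (1 uM in the protein solution; 300mM KCl, 50mM Tris-HCl, 1mM EDTA, 1mM DTT, pH 7.5) received compound, then a probe mix of 5 nM fluorescein-DNA and 100nM Texas-615-DNA. Fluorescence polarization was read for both dyes.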
D1 PAM – potentiators of human D1 dopamine receptor; AID 504651; potentiation, % at 10 µM; HEK293 TREx D1 cells, calcium flux, dopamine EC20 potentiation; actives 0.036% (n = 360,000); in the data active = potentiation above about 30%; note: 0% is about no effect
Starred values were filed as active, the others as inactive; [ ] = another dose, or the depositor's remark. The list is not random: actives were taken first. Their share in the collection is about 6.1%.

Screening O=[N+]([O-])c1ccc(/C=N/Nc2ccc3ccccc3c2)o1 returned D1 ag 40*, D3 antag -89*, D1 antag 11, D3 ag -19, ERG-DNA inh 66% and D1 PAM -2.
For O=C(c1ccc(F)cc1)N1CCC(c2ccccc2)C1 (stereo not given) the results were D1 ag 2, D3 antag -65*, D1 antag -3, D3 ag -8, ERG-DNA inh 10% and D1 PAM -5.
`COc1ccc(C=NCC2COc3ccccc3O2)cc1OC` (stereo not given) gave D1 ag 2, D3 antag -51*, D1 antag -9, D3 ag -27, ERG-DNA inh -5% and D1 PAM -4.
Screening O=C1CCc2cc(S(=O)(=O)Nc3ccccc3F)ccc2N1 returned D1 ag 2, D3 antag -12, D1 antag -42*, D3 ag 1 and D1 PAM 4.
`O=C(CSc1nnc(-c2ccncc2)n1-c1ccccc1)NCC1CCCO1` (stereo not given) gave D1 ag 3, D3 antag 5, D1 antag -51*, D3 ag 3, ERG-DNA inh -3% and D1 PAM -8.
CC1(C(=O)NS(=O)(=O)c2ccc(C#N)cc2)CCN1C(=O)CC1CC1 (stereo not given) was read as D3 antag 18 and D3 ag 8.
`CCN(CC(=O)NC1CCS(=O)(=O)C1)S(=O)(=O)c1c(C)c(C)cc(C)c1C` (stereo not given) gave D1 ag 2, D3 antag 6, D1 antag -5, D3 ag -2, ERG-DNA inh 9% and D1 PAM 6.
Screening COc1ccc(OC)c(-c2oc3ccccc3c(=O)c2O)c1 returned D1 ag -1, D3 antag -19, D1 antag -22, D3 ag 0, ERG-DNA inh 5% and D1 PAM -1.
For O=c1[nH]c(Nc2ccccc2)cc2ccccc12 the results were D1 ag 38*, D3 antag 24, D1 antag 34, D3 ag -6, ERG-DNA inh -10% and D1 PAM -1.
Screening C=CCc1ccc(OCC(O)CN2CCN(Cc3ccc(Cl)cc3)CC2)c(OC)c1 (stereo not given) returned D1 ag 43*, D3 antag -73*, D1 antag -14, D3 ag -6, ERG-DNA inh 4% and D1 PAM -11.
For CCC(C(=O)OCC(=O)N1CCN(S(=O)(=O)c2ccc(C)cc2C)CC1)c1ccccc1 (stereo not given) the results were D1 ag 49*, D3 antag -18, D1 antag -3, D3 ag 5 and ERG-DNA inh 25%[15.4 µM].
Screening CCOc1ccc(S(=O)(=O)Nc2ccc(C(=O)N3CC(C)OC(C)C3)cc2)cc1 (stereo not given) returned D1 ag 31*, D3 antag -8, D1 antag 2, D3 ag -8, ERG-DNA inh 0% and D1 PAM 4.
CC1(c2nnc(-c3ccccc3)o2)CC(c2ccc([N+](=O)[O-])cc2)=NO1 (stereo not given) was read as D3 antag 37, D3 ag 37* and ERG-DNA inh -5%.
CC(=O)N1CCSc2ccc(S(=O)(=O)NCc3ccccc3)cc21 was read as D1 ag 13, D3 antag 8, D1 antag 4, D3 ag 0, ERG-DNA inh 15% and D1 PAM -7.
Screening COc1ccc(S(=O)(=O)N2CCC(C(=O)Nc3cc(C(F)(F)F)ccc3Cl)CC2)cc1 returned D1 ag 11, D1 antag -14, D3 ag -13, ERG-DNA inh 2% and D1 PAM -3.
Screening COc1ccc(CC2(CO)CCN(Cc3ccc4c(c3)CCO4)CC2)cc1 returned D1 ag 13, D3 antag inconclusive, D1 antag 6, D3 ag -28, ERG-DNA inh 3% and D1 PAM 4.
Cc1nc2ccc([N+](=O)[O-])cc2[nH]1 was read as D1 ag 5, D3 antag -2, D1 antag -2, D3 ag -2, ERG-DNA inh 7% and D1 PAM 2.
For CCCc1[nH][nH]c(=O)c1C(c1ccccc1)C(C#N)C#N (stereo not given) the results were D1 ag 2, D3 antag -55*, D1 antag -9, D3 ag 1, ERG-DNA inh 6% and D1 PAM -6.
CC(C)C[C@@H](CN)NC(=O)c1nc[nH]c1C(=O)N[C@@H](Cc1c[nH]c2ccccc12)C(=O)CNC[C@H](C)NC(=O)c1nc[nH]c1C(=O)N[C@@H](CC(=O)O)C(=O)O was read as D3 antag -53*, D3 ag -31 and ERG-DNA inh -11%.
`CSc1ccccc1NC(=O)C1(C)CCN1C(=O)Cc1ccc(Cl)cc1Cl` (stereo not given) gave D3 antag 0 and D3 ag 0.
CC(C)(C)c1cc(NC(=O)CSc2nnc(NCc3ccccc3)s2)n(-c2ccccc2)n1 was read as D1 ag -2, D3 antag 8, D1 antag 11, D3 ag 7, ERG-DNA inh 23% and D1 PAM 1.
Screening CC1CCCN(C(=O)COC(=O)C2CCN(S(=O)(=O)c3ccc(Cl)c(C(F)(F)F)c3)CC2)C1 (stereo not given) returned D1 ag 21, D3 antag 1, D1 antag -1, D3 ag 5, ERG-DNA inh 2% and D1 PAM 3.
For O=C(O)CN(CCc1ccccc1)S(=O)(=O)c1ccccc1 the results were D1 ag 2, D3 antag 3, D1 antag -17, D3 ag 20, ERG-DNA inh 4% and D1 PAM -5.
`O=C(NCc1ccccc1)c1ccc(C2SCC(=O)N2Cc2ccccc2)cc1` (stereo not given) gave D1 ag 34*, D3 antag -6, D1 antag 0, D3 ag -1, ERG-DNA inh 6% and D1 PAM -5.
For COc1ccc(-n2c(/C=C/c3c(C)[nH]c4ccccc34)nc3ccccc3c2=O)cc1 the results were D1 ag 0, D1 antag -57*, D3 ag -15, ERG-DNA inh 1% and D1 PAM -2.
For O=C(CCn1c(=S)[nH]c2ccccc2c1=O)Nc1ccc(F)cc1 the results were D1 ag 0, D3 antag -15, D1 antag -2, D3 ag -11, ERG-DNA inh 8% and D1 PAM -1.
`COc1ccc(Cc2nnc(SCC(=O)Nc3ccc(C)cc3)n(N)c2=O)cc1` gave D1 ag 0, D3 antag 3, D1 antag 6, D3 ag 1, ERG-DNA inh -4% and D1 PAM -3.
